Out of some 39,000 compounds screened, about 3,300 (8.5%) were called active. The entries come from a sample that favours actives as a whole.
What follows are molecules tested on HepG2 (assay: cytotoxicity call (relative viability < 0.9)). Details: 10 µM.

| SMILES | cytotoxicity call |
| --- | --- |
| C[C@H](CO)N1C[C@H](C)[C@@H](CN(C)C(=O)CN2CCOCC2)Oc2ncc(-c3cncnc3)cc2C1=O | inactive |
| COc1cc2nc(N3CCCN(Cc4ccccc4)CC3)nc(Nc3ccc(F)c(Cl)c3)c2cc1OC | active |
| C/C=C/c1ccc2c(c1)O[C@@H](CN(C)C(=O)c1ccc3c(c1)OCO3)[C@H](C)CN([C@H](C)CO)S2(=O)=O | inactive |
| C[C@H]1CN([C@@H](C)CO)C(=O)c2cccc(NC(=O)NC3CCCCC3)c2O[C@H]1CN(C)S(=O)(=O)c1cn(C)cn1 | inactive |
| C[C@H]1CCCCO[C@H](CN(C)S(C)(=O)=O)[C@@H](C)CN([C@@H](C)CO)C(=O)c2cc(NS(=O)(=O)c3cn(C)cn3)ccc2O1 | inactive |
| C[C@@H]1CN([C@H](C)CO)C(=O)c2cc(NC(=O)Nc3ccccc3)ccc2O[C@@H](C)CCCCO[C@H]1CN(C)Cc1ccc(C(F)(F)F)cc1 | active |
| COc1ccc([Si](C)(C)[C@@H]2[C@@H](CCO)O[C@]3(C(=O)N(Cc4cccc(N5C(=O)c6cccc7cccc5c67)c4)c4ccccc43)[C@H]2C)cc1 | active |
| C[C@@H]1CN([C@H](C)CO)C(=O)c2cc(NC(=O)c3ccccc3)ccc2O[C@@H](C)CCCCO[C@@H]1CN(C)Cc1ccc(C(F)(F)F)cc1 | inactive |
| Cc1noc(C)c1S(=O)(=O)Nc1ccc2c(c1)C(=O)N([C@H](C)CO)C[C@H](C)[C@@H](CN(C)S(=O)(=O)c1cn(C)cn1)OCCCC[C@H](C)O2 | inactive |
| C[C@H]1CCCCO[C@H](CN(C)C(=O)Nc2ccccc2)[C@@H](C)CN([C@@H](C)CO)C(=O)c2cc(NS(=O)(=O)c3ccc(Cl)cc3)ccc2O1 | inactive |
| C[C@H](CO)N1C[C@H](C)[C@@H](CN(C)Cc2ccccn2)Oc2ncc(C#Cc3cccc(F)c3)cc2C1=O | inactive |
| C[C@H](CO)N1C[C@H](C)[C@@H](CN(C)C(=O)C2CCCCC2)OCCCC[C@H](C)Oc2ccc(NC(=O)NC3CCCCC3)cc2C1=O | inactive |
| CC(C)NC(=O)Nc1ccc2c(c1)CC(=O)N([C@@H](C)CO)C[C@H](C)[C@H](CN(C)S(=O)(=O)c1ccc(F)cc1)O2 | inactive |
| CC(=O)n1cc([C@H]2C=C(C(=O)N3CCN(C)CC3)O[C@@H](OCc3ccc(CO)cc3)C2)c2ccccc21 | inactive |
| C[C@@H]1CN([C@@H](C)CO)S(=O)(=O)c2ccc(Br)cc2O[C@H]1CN(C)CC1CCOCC1 | inactive |
| C[C@@H]1CCCCO[C@H](CN(C)C(=O)Nc2ccc3c(c2)OCO3)[C@H](C)CN([C@@H](C)CO)C(=O)c2cc(NC(=O)CCC(F)(F)F)ccc2O1 | inactive |
| CCC(=O)N[C@@H]1CC[C@@H](CC(=O)OC)O[C@@H]1CO | inactive |
| COc1ccc(S(=O)(=O)Nc2ccc3c(c2)C(=O)N([C@@H](C)CO)C[C@H](C)[C@@H](CN(C)Cc2ccc4c(c2)OCO4)OCCCC[C@@H](C)O3)cc1 | inactive |
| Cc1noc(C)c1S(=O)(=O)N(C)C[C@@H]1OCCCC[C@@H](C)Oc2ccc(NC(=O)Nc3cccc4ccccc34)cc2C(=O)N([C@H](C)CO)C[C@@H]1C | inactive |
| C[C@@H]1CN([C@H](C)CO)C(=O)CCCn2cc(nn2)CO[C@H]1CN(C)Cc1cccc2c1OCCCO2 | inactive |
| Clc1ccc(Cn2cccc2)cn1 | inactive |

| SMILES | cytotoxicity call |
| --- | --- |
| C[C@@H]1CCCCO[C@@H](CN(C)Cc2ccc(Cl)c(Cl)c2)[C@H](C)CN([C@H](C)CO)C(=O)c2cc(NC(=O)C3CCCCC3)ccc2O1 | active |
| Cc1ccc(S(=O)(=O)N(C)C[C@H]2Oc3ccc(NS(=O)(=O)c4cn(C)cn4)cc3CC(=O)N([C@H](C)CO)C[C@@H]2C)cc1 | inactive |
| C[C@@H]1CN([C@H](C)CO)C(=O)c2cc(NC(=O)Nc3ccc(F)cc3)ccc2O[C@@H](C)CCCCO[C@H]1CN(C)C(=O)Nc1ccc(C(F)(F)F)cc1 | active |
| COCOC[C@H](C)N1C[C@@H](C)[C@H](CN(C)S(=O)(=O)c2ccc(F)cc2)OCCCC[C@H](C)Oc2ccc(NC(=O)Nc3ccccc3)cc2C1=O | inactive |
| [N-]=[N+]=NCc1ccccc1C[C@]1(C(=O)NC[C@@H](O)CO)N=C(c2ccc(OCCCO)cc2)O[C@H]1c1ccccc1 | inactive |
| C[C@@H]1CN([C@H](C)CO)C(=O)c2cc(NC(=O)Nc3cccc4ccccc34)ccc2O[C@@H](C)CCCCO[C@H]1CN(C)Cc1ccc2c(c1)OCO2 | active |
| Cc1ccc(C(=O)CCNc2ccc3c(c2)oc2ccccc23)o1 | inactive |
| COc1ccccc1S(=O)(=O)N1C[C@@H](O)COC[C@@H]2O[C@H](CC(=O)O)CC[C@H]21 | inactive |
| Nc1nc2c(ncn2COC(CO)CO)c(=O)[nH]1.O | inactive |
| C[C@@H]1CN([C@@H](C)CO)C(=O)Cc2cc(NS(=O)(=O)c3ccc(F)cc3)ccc2O[C@H]1CN(C)Cc1ccc(-c2ccccc2)cc1 | inactive |
| C[C@@H]1CCCCO[C@H](CN(C)Cc2ccccc2)[C@H](C)CN([C@@H](C)CO)C(=O)c2cc(NC(=O)Nc3cccc4ccccc34)ccc2O1 | active |
| C[C@@H]1CN([C@@H](C)CO)C(=O)Cc2cc(NC(=O)Nc3cccc4ccccc34)ccc2O[C@@H]1CN(C)S(=O)(=O)c1ccc(F)cc1 | inactive |
| COc1ccc(NC(=O)N(C)C[C@H]2OCCCC[C@H](C)Oc3ccc(NC(=O)NC4CCCCC4)cc3C(=O)N([C@H](C)CO)C[C@@H]2C)cc1 | inactive |
| C[C@H](CO)N1C[C@H](C)[C@@H](CN(C)S(=O)(=O)c2cn(C)cn2)Oc2c(NC(=O)Nc3ccccc3)cccc2C1=O | inactive |
| C[C@H]1CCCCO[C@H](CN(C)Cc2ccc3c(c2)OCO3)[C@@H](C)CN([C@@H](C)CO)C(=O)c2cc(NC(=O)NC3CCCCC3)ccc2O1 | inactive |
| COc1ccccc1CNC(=O)C[C@H]1C[C@H]2c3cc(NC(=O)c4ccc5c(c4)OCO5)ccc3O[C@H]2[C@@H](CO)O1 | inactive |
| C[C@@H]1CN([C@@H](C)CO)C(=O)c2cccc(NC(=O)Nc3ccc(C(F)(F)F)cc3)c2O[C@H]1CN(C)Cc1ccc(-c2ccccc2)cc1 | inactive |
| NC(=O)[C@H]1[C@@H]2C(=O)O[C@@H](c3ccccc3)[C@@H](c3ccccc3)N2[C@@H](c2ccccc2OCCO)[C@]12C(=O)Nc1ccc(C#CC3=CCCCC3)cc12 | active |
| C[C@@H]1CCCCO[C@@H](CN(C)Cc2ccc(Cl)c(Cl)c2)[C@@H](C)CN([C@@H](C)CO)C(=O)c2cc(NC(=O)Nc3ccc(C(F)(F)F)cc3)ccc2O1 | inactive |
| CC(=O)n1cc([C@@H]2C=C(C(=O)N3CCN(C)CC3)O[C@H](OCc3ccc(CO)cc3)C2)c2ccccc21 | inactive |
| C[C@H]1CN([C@@H](C)CO)C(=O)c2cc(C#CCc3ccccc3)cnc2O[C@H]1CN(C)CC1CCOCC1 | inactive |

| SMILES | cytotoxicity call |
| --- | --- |
| Cc1noc(C)c1NC(=O)N(C)C[C@@H]1Oc2ccc(NS(=O)(=O)c3c(C)noc3C)cc2C(=O)N([C@@H](C)CO)C[C@H]1C | inactive |
| C[C@@H]1CCCCO[C@H](CN(C)S(=O)(=O)c2ccccc2)[C@H](C)CN([C@@H](C)CO)C(=O)c2cc(NS(=O)(=O)c3cn(C)cn3)ccc2O1 | inactive |
| COc1ccc(NC(=O)Nc2ccc3c(c2)C(=O)N([C@H](C)CO)C[C@@H](C)[C@@H](CN(C)CC2CCCCC2)OCCCC[C@H](C)O3)cc1 | active |
| CCCNC(=O)N1C[C@H](C)[C@H](OC)CN(C)C(=O)c2cc(NS(=O)(=O)CC(F)(F)F)ccc2OC[C@@H]1C | inactive |
| C[C@@H]1CN([C@@H](C)CO)C(=O)c2cc(NS(C)(=O)=O)ccc2O[C@@H]1CN(C)C(=O)Nc1ccc(C(F)(F)F)cc1 | active |
| CC(C)NC(=O)Nc1ccc2c(c1)C(=O)N([C@H](C)CO)C[C@H](C)[C@@H](CN(C)C(=O)Nc1cccc3ccccc13)OCCCC[C@H](C)O2 | inactive |
| COc1ccccc1C#Cc1ccc2c(c1)O[C@@H](CN(C)Cc1cccnc1)[C@H](C)CN([C@H](C)CO)S2(=O)=O | active |
| Cc1noc(C)c1NC(=O)Nc1ccc2c(c1)CC(=O)N([C@@H](C)CO)C[C@@H](C)[C@H](CN(C)C(=O)Nc1ccc(C(F)(F)F)cc1)O2 | inactive |
| C[C@@H]1CCCCO[C@H](CN(C)Cc2ccccc2)[C@@H](C)CN([C@H](C)CO)C(=O)c2cc(NC(=O)NC3CCCCC3)ccc2O1 | inactive |
| C[C@H]1CN([C@@H](C)CO)C(=O)c2cc(NC(=O)Cc3cn(C)c4ccccc34)ccc2O[C@H]1CN(C)Cc1ccc(Oc2ccccc2)cc1 | inactive |
| CNCC(=O)O | inactive |
| C[C@H]1CN([C@@H](C)CO)C(=O)Cc2cc(NC(=O)Cc3cn(C)c4ccccc34)ccc2O[C@@H]1CN(C)S(C)(=O)=O | inactive |
| Cc1cc(C(=O)Nc2cccc3c2O[C@H](CN(C)Cc2ccncc2)[C@@H](C)CN([C@H](C)CO)C3=O)n(C)n1 | inactive |
| CN1C(=O)c2cc(NC(=O)c3cnccn3)ccc2OC[C@H]2O[C@@H](CC(=O)N[C@H]3CCN(Cc4ccccc4)C3)CC[C@H]21 | inactive |
| C[C@H](CO)N1C[C@H](C)[C@@H](CN(C)CC2CCCCC2)OCc2ccccc2-c2c(n(C)c3ccccc23)C1=O | inactive |
| C[C@@H]1CN([C@H](C)CO)C(=O)Cc2cc(NC(=O)CCCCCC(=O)Nc3ccccc3N)ccc2O[C@@H]1CN(C)Cc1ccc(Cl)c(Cl)c1 | active |
| CNC(=O)C[C@@H]1CC[C@@H]2[C@H](COC[C@@H](O)CN2C(=O)c2ccc3c(c2)OCO3)O1 | inactive |
| COc1ccccc1NC(=O)Nc1ccc2c(c1)C(=O)N(C)C[C@@H](OC)[C@H](C)CN(Cc1ccccc1Cl)[C@H](C)CO2 | inactive |
| Cc1ccc(S[C@]2(C(=O)NCCCN(C)C)CC(=O)N(Cc3ccccc3Cl)[C@@H]2c2ccc(CO)cc2I)cc1 | inactive |
| C[C@H](CO)N1C[C@H](C)[C@H](CN(C)C(=O)CCCN(C)C)OCc2cn(nn2)CCCC1=O | inactive |
| O=C(O)[C@H]1CCCC[C@@H]1C(=O)N1CCOCC1 | inactive |

— the antibiotic and cytotoxicity screens of Wong et al. (2023)
